Measured values published in the supplement of paper PMC7366291.
Counter-ions that a name gives are not always drawn. ± gives the standard deviation.

System: Danio rerio Tg(wt1b:EGFP) embryo, pronephros
Test: glomerular separation, fold change vs DMSO control; higher = glomeruli further apart (abnormal)
Conditions: 25 µM; exposure: 24-48 hpf
Summary of the method: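 Using a Fiji macro, distances and angles were calculated from 16 reference points set by hand on maximum projections of pronephroi imaged dorsally (470 nm, 10 z-slices) in agarose-filled 96-well plates. The dechorionated Tg(wt1b:EGFP) zebrafish embryos had received 25 μM compound in 0.5% DMSO in HEPES-buffered E3 with 0.003% PTU from 24 to 48 hpf at 28.5°C. Values more than 2 SD from a feature's mean were excluded. Each feature appears as a fold change over the mean of DMSO-treated embryos from the same day.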

Row | Compound | glomerular separation
1 | Cn1c([N+](=O)[O-])cnc1COC(N)=O [Ronidazole] | 0.869 ± 0.18
2 | COc1ccc(Cl)cc1C(=O)NCCc1ccc(S(=O)(=O)NC(=O)NC2CCCCC2)cc1 [Glibenclamide] | 0.804 ± 0.39
3 | CC1(C)[C@@H](OC(=O)CCC(=O)O)CC[C@]2(C)[C@H]3C(=O)C=C4[C@@H]5C[C@@](C)(C(=O)O)CC[C@]5(C)CC[C@@]4(C)[C@]3(C)CC[C@@H]12 [Carbenoxolone disodium salt] | 0.718 ± 0.41
4 | O=C(O)CCC(=O)c1ccc(-c2ccccc2)cc1 [Fenbufen] | 6.73 ± 2.4
5 | CCN[C@H]1C[C@H](C)S(=O)(=O)c2sc(S(N)(=O)=O)cc21 [Dorzolamide hydrochloride] | 1.08 ± 0.35
6 | O=C(O)CCCC[C@@H]1SC[C@@H]2NC(=O)N[C@@H]21 [Biotin] | 0.993 ± 0.31
7 | CSc1ccc2c(c1)N(CCC1CCCCN1C)c1ccccc1S2 (stereo not drawn) [Thioridazine hydrochloride] | 1.12 ± 0.33
8 | COc1ccc(C(=O)NCc2ccc(OCCN(C)C)cc2)cc1OC [Itopride] | 1.05 ± 0.44
9 | OC(Cn1cncn1)(Cn1cncn1)c1ccc(F)cc1F [Fluconazole] | 1.11 ± 0.31
10 | COc1ccc(CN(CCN(C)C)c2ccccn2)cc1 [Pyrilamine maleate] | 1.29 ± 0.44
11 | NCCCCCC(=O)O [Aminocaproic acid] | 0.833 ± 0.35
12 | CC[C@H]1OC(=O)[C@H](C)[C@@H](O[C@H]2C[C@@](C)(OC)[C@@H](O)[C@H](C)O2)[C@H](C)[C@@H](O[C@@H]2O[C@H](C)C[C@H](N(C)C)[C@H]2O)[C@](C)(O)C[C@@H](C)CN(C)[C@H](C)[C@@H](O)[C@]1(C)O [Azithromycin] | 0.933 ± 0.41
13 | CCC(C)(CN(C)C)OC(=O)c1ccccc1 (stereo not drawn) [Amyleine hydrochloride] | 1.1 ± 0.77
14 | CCCOc1cc(N)ccc1C(=O)OCCN(CC)CC [Propoxycaine hydrochloride] | 0.859 ± 0.24
15 | O=C1CCc2ccc(OCCCCN3CCN(c4cccc(Cl)c4Cl)CC3)cc2N1 [Aripiprazole] | 0.976 ± 0.16
16 | O=C(O)Cc1ccc(-c2ccccc2)cc1 [Felbinac] | 4.74 ± 1.6
17 | COc1ccc(C(=O)c2ccccc2)c(O)c1 [Oxybenzone] | 0.878 ± 0.34

Row | Compound | glomerular separation
18 | C[C@H](N)[C@H](O)c1cccc(O)c1 [Metaraminol bitartrate] | 0.797 ± 0.44
19 | CN1CCCCC1CCN1c2ccccc2Sc2ccc([S+](C)[O-])cc21 (stereo not drawn) [Mesoridazine besylate] | 1.4 ± 1
20 | CCOc1nc2cccc(C(=O)O)c2n1Cc1ccc(-c2ccccc2-c2nnn[nH]2)cc1 [Candesartan] | 0.996 ± 0.37
21 | O=C(Nc1ccccc1)OCC(CN1CCCCC1)OC(=O)Nc1ccccc1 (stereo not drawn) [Diperodon hydrochloride] | 1.1 ± 0.41
22 | CCCCCCC[N+](CC)(CC)CCCCc1ccc(Cl)cc1 [Clofilium tosylate] | 0.78 ± 0.37
23 | Cc1ccc(/C(=C\CN2CCCC2)c2ccccn2)cc1 [Triprolidine hydrochloride] | 0.823 ± 0.16
24 | O=C(c1ccc(OCCN2CCCCC2)cc1)c1c(-c2ccc(O)cc2)sc2cc(O)ccc12 [Raloxifene hydrochloride] | 0.793 ± 0.18
25 | CN(C)CCOC(c1ccc(Cl)cc1)c1ccccn1 (stereo not drawn) [Carbinoxamine maleate salt] | 0.746 ± 0.34
26 | C#C[C@]1(O)CC[C@H]2[C@@H]3CCC4=CC(=O)CC[C@@H]4[C@H]3CC[C@@]21C [Norethindrone] | 0.967 ± 0.35
27 | CN1C(C(=O)Nc2ccccn2)=C(O)c2ccccc2S1(=O)=O [Piroxicam] | 6.43 ± 2.4
28 | C[C@@H](O)[C@H]1C(=O)N2C(C(=O)O)=C(S[C@@H]3CN[C@H](C(=O)N(C)C)C3)[C@H](C)[C@H]12 [Meropenem] | 1.03 ± 0.35
29 | Cc1cccc(CN2CCN(C(c3ccccc3)c3ccc(Cl)cc3)CC2)c1 (stereo not drawn) [Meclozine dihydrochloride] | 1.25 ± 0.33
30 | CCN(CC)CCOC(=O)C(c1ccccc1)c1ccccc1 [Adiphenine hydrochloride] | 1.14 ± 0.47
31 | CCOC(=O)C1=C(C)NC(C)=C(C(=O)OC)C1c1cccc(Cl)c1Cl (stereo not drawn) [Felodipine] | 5.36 ± 2.5
32 | COc1ccc(CC2c3cc(OC)c(OC)cc3CC[N+]2(C)CCC(=O)OCCCCCOC(=O)CC[N+]2(C)CCc3cc(OC)c(OC)cc3C2Cc2ccc(OC)c(OC)c2)cc1OC (stereo not drawn) [Atracurium besylate] | 1.2 ± 0.6
33 | CC(C)(C)NCC(O)COc1cccc2c1CCC(=O)N2 (stereo not drawn) [Carteolol hydrochloride] | 1.21 ± 0.32
